Laboratory results: PubChem BioAssay (Tox21)
Records with an inconclusive call do not appear. Unmarked numbers belong to inactive results. Calls come from the whole dose curve.

Target: Retinoic acid receptor RXR-alpha (Homo sapiens) (UniProt P19793)
Experiment: qHTS assay to identify small molecule agonists of the RXR signaling pathway (AID 1159527); note: nearly all actives have a fitted effect of over 35% in size
Settings: HEK293T RXRa-UAS-bla, beta-lactamase ratio, 16 h; series mostly up to 76.8 µM; activation: at the top concentration
Text: U.S. Tox21 Program National Center for Advancing Translational Sciences [NCATS] NIH Chemical Genomics Center [NCGC] U.S. Environmental Protection Agency [EPA] National Institutes of Environmental Health Sciences [NIEHS] National Toxicology Program [NTP] U.S. Food and Drug Administration [FDA] Tox21 Assay Overview: The Retinoid X receptor (RXR), a nuclear hormone receptor expressed in liver, spleen, placenta, epidermis, central nervous system. These receptors are able to form homo and heterodimers with other nuclear receptors and due to this heterodimerizing ability, RXR functions as master regulators producing diverse physiological effects. Three subtypes of RXR exist; alpha, beta and gamma. Retinoid X receptor alpha (RXR-alpha) has potential roles in metabolic signaling pathways, skin alopecia, dermal cysts, cardiac development, insulin sensitization etc. Therefore screening environmental chemicals on RXR-alpha signaling can be used for the studies focused on such therapeutic applications. For quantification of RXR-alpha ligands signaling, GeneBLAzer RXR alpha-UAS-bla HEK 293T (Life Technologies, Carlsbad, CA) cells containing a beta-lactamase reporter-gene under control of Retinoid X receptor-alpha response element were used to screen Tox21 10K library.
Tox21 Assay Protocol Summary: RXR-alpha HEK 293T cells were dispensed at 2,000 cells/6 uL of assay medium containing 2% charcoal-stripped FBS using a Multidrop Combi (ThermoFisher Scientific, Waltham, MA) dispenser. The assay was performed in black wall/clear-bottom 1536-well plates (Greiner Bio-One North America Inc. Monroe, NC). 9-cis retinoic acid was used as a positive control in the agonist mode screen. After the assay plates were incubated at 37 C and 5% CO2 for 5 hr, 23 nL of compounds dissolved in DMSO, positive controls or DMSO only were transferred to the assay plate by a Pintool station (Kalypsys, San Diego, CA). The assay plates were incubated at 37 C and 5% CO2 for 16 hr. One uL of LiveBLAzer B/G FRET substrate (Life Technologies) was added using a Flying Reagent Dispenser (Aurora Discovery, San Diego, CA) and the plates were incubated at room temperature for 2 hr. Fluorescence intensity (405 nm excitation, 460/530 nm emission) was measured using an Envision plate reader (PerkinElmer, Shelton, CT).
% is set by controls: 0 for no effect and ±100 for the full control effect.

Chain of Retinoic acid receptor RXR-alpha (Homo sapiens) (P19793 whole entry, looked up): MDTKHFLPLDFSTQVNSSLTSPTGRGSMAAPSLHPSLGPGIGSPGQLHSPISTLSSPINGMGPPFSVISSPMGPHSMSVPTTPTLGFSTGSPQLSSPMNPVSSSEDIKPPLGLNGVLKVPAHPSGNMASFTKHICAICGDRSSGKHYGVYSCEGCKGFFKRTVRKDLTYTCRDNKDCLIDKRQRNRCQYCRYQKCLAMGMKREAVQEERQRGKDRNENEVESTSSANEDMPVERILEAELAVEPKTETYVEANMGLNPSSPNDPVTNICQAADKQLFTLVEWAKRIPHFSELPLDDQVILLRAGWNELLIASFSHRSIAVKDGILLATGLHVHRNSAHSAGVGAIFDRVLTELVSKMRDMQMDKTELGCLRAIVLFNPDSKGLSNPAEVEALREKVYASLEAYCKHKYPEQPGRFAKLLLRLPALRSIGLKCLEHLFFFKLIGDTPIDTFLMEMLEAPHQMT

Row | SMILES | activation
1 | CC(Cl)(Cl)Cl | 2.89%
2 | CCCC[N+](=O)[O-] | 3.71%
3 | C=C1CC[C@@]2(O)[C@H]3Cc4ccc(O)c5c4[C@@]2(CCN3CC2CC2)[C@H]1O5 | 5.92% [at 35.3 µM]
4 | CN(C)C(=O)Oc1cc(OC(=O)N(C)C)cc(C(O)CNC(C)(C)C)c1 (stereo not given) | 6.35% [at 35.3 µM]
5 | CC(C)[C@]12CC(=O)[C@H](C)[C@H]1C2 | 10.2%
6 | [P]#[In] | -1.14%
7 | NCC1(CC(=O)O)CCCCC1 | 5.6% [at 35.3 µM]
8 | C/C=C/CC#N | -0.458%
9 | CC1NCCOC1c1ccccc1 (stereo not given) | 3.26% [at 35.3 µM]
10 | O=C(Cl)c1ccccc1 | 0.926%
11 | Clc1nc(Cl)nc(Nc2ccccc2Cl)n1 | 6.54%
12 | CC(=O)OCC1=C(C(=O)O)N2C(=O)[C@@H](N)[C@H]2SC1 | -0.797% [at 15.8 µM]
13 | CC(=NC#N)N(C)Cc1ccc(Cl)nc1 | -2.05%
14 | Cc1ccc(Cl)c(O)c1 | -0.999% [at 35.3 µM]
15 | ClC1=C(Cl)C2(Cl)C(CBr)CC1(Cl)C2(Cl)Cl (stereo not given) | 0.767% [at 35.3 µM]
16 | Nc1c(Cl)c(F)nc(OCC(=O)O)c1Cl | 11.3%
17 | O=C/C=C/c1ccco1 | 1.05%
18 | CNC(=O)O/N=C(/CSC)C(C)(C)C | 0.387%
19 | COc1ccc2c(C(=O)c3ccc(Cl)cc3)c(C)n(CC(=O)O)c2c1 | 0.852% [at 35.3 µM]
20 | CC(C)[N+](C)(CCC(C(N)=O)(c1ccccc1)c1ccccc1)C(C)C | -0.36% [at 35.3 µM]

Row | SMILES | activation
21 | COC[C@@H](NC(C)=O)C(=O)NCc1ccccc1 | 1.03% [at 35.3 µM]
22 | CC[C@@H](CO)NC(=O)[C@@H]1C=C2c3cccc4c3c(cn4C)C[C@H]2N(C)C1 | 3.6% [at 35.3 µM]
23 | CCc1ccc(C2CCNCC2)cc1 | -4.29% [at 35.3 µM]
24 | c1cncc([C@@H]2CCCCN2)c1 | 10.1%
25 | CC(C)(N)Cc1ccc(Cl)cc1 | 2.1% [at 35.3 µM]
26 | CCN[C@H](C)Cc1cccc(C(F)(F)F)c1 | 8.79%
27 | COP(=O)(OC)O/C(C)=C/C(=O)N(C)C | 8.88%
28 | NC(=O)OCCCc1ccccc1 | 3.8% [at 35.3 µM]
29 | COP(=O)(O)OC | 4.84%
30 | CC(C)C(C)(N)C#N (stereo not given) | 5.46%
31 | O=C(Cl)CCl | -6.62%
32 | CS(=O)(=O)c1ccc(C(=O)C2C(=O)CCCC2=O)c(Cl)c1COCC(F)(F)F | -15%
33 | CCCN1CCC[C@@H]2Cc3[nH]ncc3C[C@H]21 | 2.88% [at 35.3 µM]
34 | CCC1(c2ccccc2)C(=O)N(COC)C(=O)N(COC)C1=O | 9.51% [at 35.3 µM]
35 | CCOC(=O)Nc1cccc(OC(=O)Nc2ccccc2)c1 | -4.03%
36 | CCCCCCC1CCOC1=O (stereo not given) | 8.31%
37 | CC(C)N(Cc1ccccc1)C(=O)C(C)(C)C | -4.28%
38 | CCCOC(=O)Cc1ccc(OCC(=O)N(CC)CC)c(OC)c1 | 16.1% [at 35.3 µM]
39 | CC1N=C(N)OC1c1ccccc1 (stereo not given) | 0.161%
40 | CCNP(=S)(OC)O/C(C)=C/C(=O)OC(C)C (stereo not given) | 0.362%
